# From PMC7862700, “An all-to-all approach to the identification of sequence-specific readers for epigenetic DNA modifications on cytosine”
# Assays:
# Assay in all cases: DAPPL (digital affinity profiling via proximity ligation, sequencing); 10 mM Tris-HCl pH 7.5, 50 mM NaCl, 1 mM DTT, 4% glycerol, room temperature, 30 min; GST-TFs on glutathione beads, 16-mer random dsDNA library, 0.1% formaldehyde crosslink after washing; high values mean tight binding
# Details in all cases: protein: recombinant; tags: N-terminal GST; dsDNA, one strand shown
# [1] = target: T1, ELK1 (Homo sapiens, UniProt P19419 1-428)
# T1 sequence: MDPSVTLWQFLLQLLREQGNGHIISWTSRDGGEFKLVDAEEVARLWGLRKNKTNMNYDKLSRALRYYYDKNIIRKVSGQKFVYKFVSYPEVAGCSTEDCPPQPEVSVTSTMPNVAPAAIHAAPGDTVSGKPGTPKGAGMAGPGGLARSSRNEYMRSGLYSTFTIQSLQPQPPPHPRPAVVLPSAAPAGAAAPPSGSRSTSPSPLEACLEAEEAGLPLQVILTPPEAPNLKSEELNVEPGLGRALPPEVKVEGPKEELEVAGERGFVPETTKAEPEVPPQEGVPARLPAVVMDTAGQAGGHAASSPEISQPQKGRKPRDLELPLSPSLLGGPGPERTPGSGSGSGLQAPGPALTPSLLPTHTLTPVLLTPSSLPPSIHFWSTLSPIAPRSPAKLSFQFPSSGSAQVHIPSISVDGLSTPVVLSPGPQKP
# In short: (§1)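 GST fusions of human transcription factors were expressed in yeast and captured with glutathione beads. Once given DNA barcodes and pooled alongside a tag-only sample, they were incubated for 30 min at room temperature with 200 nmole of a random double-stranded 16-mer DNA library in Tris/NaCl/DTT/glycerol buffer, then washed, crosslinked (0.1% formaldehyde), proximity-ligated, PCR-amplified and sequenced on an Illumina NextSeq500. The binding signal of each hexamer is its read frequency for a factor divided by its frequency for the tag-only sample.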
# [2] = target: T2, GABPA (Homo sapiens, UniProt Q06546 1-454)
# T2 sequence: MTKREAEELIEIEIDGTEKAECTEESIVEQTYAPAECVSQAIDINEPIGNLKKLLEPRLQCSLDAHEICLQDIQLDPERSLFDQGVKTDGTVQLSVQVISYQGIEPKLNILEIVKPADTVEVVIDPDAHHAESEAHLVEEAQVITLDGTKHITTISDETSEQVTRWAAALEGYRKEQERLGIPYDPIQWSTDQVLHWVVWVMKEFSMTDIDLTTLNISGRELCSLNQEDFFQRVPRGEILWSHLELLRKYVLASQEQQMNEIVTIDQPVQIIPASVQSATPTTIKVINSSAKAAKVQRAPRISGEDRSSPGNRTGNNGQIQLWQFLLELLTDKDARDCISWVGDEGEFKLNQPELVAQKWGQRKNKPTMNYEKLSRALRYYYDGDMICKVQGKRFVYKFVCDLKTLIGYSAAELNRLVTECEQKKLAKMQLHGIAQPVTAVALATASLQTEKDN
# In short: as §1
# [3] = target: T3, ERG (Homo sapiens, UniProt P11308 1-479)
# T3 sequence: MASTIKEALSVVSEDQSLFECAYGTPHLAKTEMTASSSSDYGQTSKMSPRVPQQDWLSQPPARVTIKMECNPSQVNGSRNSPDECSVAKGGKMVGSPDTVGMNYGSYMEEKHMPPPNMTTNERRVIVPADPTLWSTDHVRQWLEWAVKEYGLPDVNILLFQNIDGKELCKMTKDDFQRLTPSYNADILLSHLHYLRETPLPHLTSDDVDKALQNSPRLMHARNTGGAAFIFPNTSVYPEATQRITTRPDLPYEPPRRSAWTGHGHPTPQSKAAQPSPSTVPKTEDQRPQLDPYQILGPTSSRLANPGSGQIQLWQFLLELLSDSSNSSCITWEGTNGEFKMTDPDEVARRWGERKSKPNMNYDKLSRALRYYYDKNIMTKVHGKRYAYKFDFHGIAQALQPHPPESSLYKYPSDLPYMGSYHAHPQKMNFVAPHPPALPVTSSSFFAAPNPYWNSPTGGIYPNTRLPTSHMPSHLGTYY
# In short: as §1
# [4] = target: ELF1 (Homo sapiens, UniProt P32519 1-619)
# In short: as §1
# [5] = target: ETV5 (Homo sapiens, UniProt P41161 1-510)
# In short: as §1
# [6] = target: T4, ELK4 (Homo sapiens, UniProt P28324-2 1-405)
# T4 sequence: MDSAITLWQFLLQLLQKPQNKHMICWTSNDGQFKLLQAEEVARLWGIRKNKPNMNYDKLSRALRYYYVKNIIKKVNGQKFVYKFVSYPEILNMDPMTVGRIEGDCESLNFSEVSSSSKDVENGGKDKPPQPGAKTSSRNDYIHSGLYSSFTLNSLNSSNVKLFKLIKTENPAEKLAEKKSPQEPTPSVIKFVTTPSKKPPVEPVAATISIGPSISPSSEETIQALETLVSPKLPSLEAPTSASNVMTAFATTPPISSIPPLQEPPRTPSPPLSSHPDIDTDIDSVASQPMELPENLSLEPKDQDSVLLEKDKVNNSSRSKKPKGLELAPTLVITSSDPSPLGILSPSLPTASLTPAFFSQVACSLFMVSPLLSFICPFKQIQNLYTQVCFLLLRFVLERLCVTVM
# In short: as §1
# [7] = target: T5, ERF (Homo sapiens, UniProt P50548 1-548)
# T5 sequence: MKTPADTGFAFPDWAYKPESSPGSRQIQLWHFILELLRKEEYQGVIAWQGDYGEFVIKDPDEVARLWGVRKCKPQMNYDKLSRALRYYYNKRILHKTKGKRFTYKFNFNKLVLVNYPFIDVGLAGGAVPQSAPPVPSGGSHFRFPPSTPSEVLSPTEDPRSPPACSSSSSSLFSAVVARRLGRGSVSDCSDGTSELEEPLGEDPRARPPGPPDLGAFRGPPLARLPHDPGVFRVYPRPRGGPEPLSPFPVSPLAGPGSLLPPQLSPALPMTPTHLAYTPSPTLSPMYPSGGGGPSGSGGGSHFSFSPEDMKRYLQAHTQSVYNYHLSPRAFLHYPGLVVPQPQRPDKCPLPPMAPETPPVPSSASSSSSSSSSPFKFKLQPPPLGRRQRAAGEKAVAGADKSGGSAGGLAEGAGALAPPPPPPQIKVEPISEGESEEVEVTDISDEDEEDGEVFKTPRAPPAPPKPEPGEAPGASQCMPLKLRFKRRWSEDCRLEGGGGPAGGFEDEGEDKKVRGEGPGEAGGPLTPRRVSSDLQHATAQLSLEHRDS
# In short: as §1
# [8] = target: T6, ETV3L (Homo sapiens, UniProt Q6ZN32 1-361)
# T6 sequence: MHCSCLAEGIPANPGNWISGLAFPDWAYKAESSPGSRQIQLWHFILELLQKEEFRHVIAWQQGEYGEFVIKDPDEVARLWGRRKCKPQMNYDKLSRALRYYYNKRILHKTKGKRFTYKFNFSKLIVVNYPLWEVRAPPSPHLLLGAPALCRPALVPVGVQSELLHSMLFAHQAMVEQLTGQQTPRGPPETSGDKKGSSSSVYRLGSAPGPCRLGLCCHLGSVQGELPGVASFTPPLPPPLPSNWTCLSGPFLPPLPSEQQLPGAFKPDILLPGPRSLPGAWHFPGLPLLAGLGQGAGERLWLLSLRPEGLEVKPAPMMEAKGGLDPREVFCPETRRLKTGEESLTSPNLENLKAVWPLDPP
# In short: as §1
# [9] = target: T7, SPDEF (Homo sapiens, UniProt O95238 1-335)
# T7 sequence: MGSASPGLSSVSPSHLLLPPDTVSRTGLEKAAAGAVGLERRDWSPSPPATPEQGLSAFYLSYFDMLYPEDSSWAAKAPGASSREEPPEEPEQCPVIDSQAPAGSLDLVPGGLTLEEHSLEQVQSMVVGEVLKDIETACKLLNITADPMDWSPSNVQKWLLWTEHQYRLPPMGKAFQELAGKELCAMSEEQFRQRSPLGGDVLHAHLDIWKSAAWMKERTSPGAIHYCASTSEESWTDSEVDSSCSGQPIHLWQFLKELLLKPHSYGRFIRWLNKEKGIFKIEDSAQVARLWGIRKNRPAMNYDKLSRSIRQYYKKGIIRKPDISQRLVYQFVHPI
# In short: as §1
# [10] = target: T8, ETV7 (Homo sapiens, UniProt Q9Y603 1-341)
# T8 sequence: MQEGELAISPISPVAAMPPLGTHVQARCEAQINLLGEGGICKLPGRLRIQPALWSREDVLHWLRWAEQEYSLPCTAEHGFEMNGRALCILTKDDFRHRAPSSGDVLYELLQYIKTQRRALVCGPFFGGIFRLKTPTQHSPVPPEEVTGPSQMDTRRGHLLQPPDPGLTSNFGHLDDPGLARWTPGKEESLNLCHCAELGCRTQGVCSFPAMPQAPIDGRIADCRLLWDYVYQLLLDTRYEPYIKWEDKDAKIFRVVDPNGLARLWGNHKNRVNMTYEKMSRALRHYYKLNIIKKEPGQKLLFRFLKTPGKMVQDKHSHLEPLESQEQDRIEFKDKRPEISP
# In short: as §1
# [11] = target: T9, ETV3 (Homo sapiens, UniProt P41162-2 1-143)
# T9 sequence: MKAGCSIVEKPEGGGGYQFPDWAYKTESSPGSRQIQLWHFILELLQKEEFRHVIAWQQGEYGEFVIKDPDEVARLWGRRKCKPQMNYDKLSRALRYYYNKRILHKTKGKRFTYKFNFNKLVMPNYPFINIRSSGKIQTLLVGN
# In short: as §1
# [12] = target: ETV6 (Homo sapiens, UniProt P41212 1-452)
# In short: as §1
# Sequence of ELF1 (P32519 whole entry): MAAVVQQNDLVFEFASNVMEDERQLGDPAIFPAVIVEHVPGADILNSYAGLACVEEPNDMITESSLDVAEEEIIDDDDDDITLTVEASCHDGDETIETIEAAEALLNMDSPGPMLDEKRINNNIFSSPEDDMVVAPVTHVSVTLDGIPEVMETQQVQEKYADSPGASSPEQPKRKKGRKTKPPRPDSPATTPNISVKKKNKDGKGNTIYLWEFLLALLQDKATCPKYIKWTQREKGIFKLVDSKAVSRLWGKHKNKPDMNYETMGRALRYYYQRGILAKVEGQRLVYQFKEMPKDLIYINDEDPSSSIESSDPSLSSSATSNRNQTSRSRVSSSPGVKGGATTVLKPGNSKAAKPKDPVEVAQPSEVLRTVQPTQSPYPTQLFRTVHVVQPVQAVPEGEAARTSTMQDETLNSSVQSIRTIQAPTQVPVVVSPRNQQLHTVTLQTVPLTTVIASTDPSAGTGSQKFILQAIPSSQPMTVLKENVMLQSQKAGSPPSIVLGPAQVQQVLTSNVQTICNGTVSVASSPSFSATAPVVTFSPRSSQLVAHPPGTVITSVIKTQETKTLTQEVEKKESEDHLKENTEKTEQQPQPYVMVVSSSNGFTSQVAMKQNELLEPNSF
# Sequence of ETV6 (P41212 whole entry): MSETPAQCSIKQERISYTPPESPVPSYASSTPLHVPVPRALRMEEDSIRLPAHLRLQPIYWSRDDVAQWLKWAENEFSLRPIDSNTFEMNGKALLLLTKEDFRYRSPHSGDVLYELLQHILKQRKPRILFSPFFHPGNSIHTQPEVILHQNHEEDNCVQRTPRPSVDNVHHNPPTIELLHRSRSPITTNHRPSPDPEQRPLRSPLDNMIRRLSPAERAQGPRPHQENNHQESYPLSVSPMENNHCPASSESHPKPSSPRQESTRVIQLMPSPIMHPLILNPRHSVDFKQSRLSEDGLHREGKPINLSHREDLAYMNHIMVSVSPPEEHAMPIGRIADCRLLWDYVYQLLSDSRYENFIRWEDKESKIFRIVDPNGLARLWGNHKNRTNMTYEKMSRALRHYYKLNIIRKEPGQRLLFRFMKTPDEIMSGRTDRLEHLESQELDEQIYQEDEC
# Sequence of ETV5 (P41161 whole entry): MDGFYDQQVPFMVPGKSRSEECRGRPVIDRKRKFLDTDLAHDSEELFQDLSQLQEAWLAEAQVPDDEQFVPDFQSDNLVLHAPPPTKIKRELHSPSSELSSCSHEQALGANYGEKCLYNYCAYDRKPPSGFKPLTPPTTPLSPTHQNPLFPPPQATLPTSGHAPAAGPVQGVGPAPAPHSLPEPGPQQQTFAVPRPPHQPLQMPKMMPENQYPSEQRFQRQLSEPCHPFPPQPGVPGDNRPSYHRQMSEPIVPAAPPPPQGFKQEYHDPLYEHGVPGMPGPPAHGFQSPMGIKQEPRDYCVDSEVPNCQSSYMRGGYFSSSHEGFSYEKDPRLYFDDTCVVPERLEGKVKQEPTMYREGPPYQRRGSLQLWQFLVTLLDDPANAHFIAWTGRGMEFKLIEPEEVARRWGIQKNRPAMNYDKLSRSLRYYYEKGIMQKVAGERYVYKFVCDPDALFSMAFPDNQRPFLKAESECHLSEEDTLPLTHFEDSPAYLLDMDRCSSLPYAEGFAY
sequence,measurement,setting,value
CGTTGT,binding signal,[1],"1.09 fold enrichment (6-mer frequency, TF over GST control)"
same,binding signal,[2],"1 fold enrichment (6-mer frequency, TF over GST control)"
same,binding signal,[3],"1.02 fold enrichment (6-mer frequency, TF over GST control)"
same,binding signal,[4],"1.04 fold enrichment (6-mer frequency, TF over GST control)"
same,binding signal,[5],"1.01 fold enrichment (6-mer frequency, TF over GST control)"
same,binding signal,[6],"1.14 fold enrichment (6-mer frequency, TF over GST control)"
same,binding signal,[7],"1.03 fold enrichment (6-mer frequency, TF over GST control)"
same,binding signal,[8],"1.18 fold enrichment (6-mer frequency, TF over GST control)"
same,binding signal,[9],"1.05 fold enrichment (6-mer frequency, TF over GST control)"
same,binding signal,[10],"1.1 fold enrichment (6-mer frequency, TF over GST control)"
same,binding signal,[11],"1.07 fold enrichment (6-mer frequency, TF over GST control)"
same,binding signal,[12],"1 fold enrichment (6-mer frequency, TF over GST control)"
